Records with an inconclusive call do not appear. A call without a number means that no potency is given here. Values without a mark were called inactive. The source made the active and inactive calls. Unless noted, the call rests on the fitted dose curve; in most records, active means well fitted inhibition curve with a large enough effect; inconclusive means small, poorly fitted or top-dose-only effect; inactive means no such curve, though single readings can be large or run the other way.
Molecular target: Atrial natriuretic peptide receptor 1 (Homo sapiens) (UniProt P16066)
Sequence (P16066 whole entry, looked up): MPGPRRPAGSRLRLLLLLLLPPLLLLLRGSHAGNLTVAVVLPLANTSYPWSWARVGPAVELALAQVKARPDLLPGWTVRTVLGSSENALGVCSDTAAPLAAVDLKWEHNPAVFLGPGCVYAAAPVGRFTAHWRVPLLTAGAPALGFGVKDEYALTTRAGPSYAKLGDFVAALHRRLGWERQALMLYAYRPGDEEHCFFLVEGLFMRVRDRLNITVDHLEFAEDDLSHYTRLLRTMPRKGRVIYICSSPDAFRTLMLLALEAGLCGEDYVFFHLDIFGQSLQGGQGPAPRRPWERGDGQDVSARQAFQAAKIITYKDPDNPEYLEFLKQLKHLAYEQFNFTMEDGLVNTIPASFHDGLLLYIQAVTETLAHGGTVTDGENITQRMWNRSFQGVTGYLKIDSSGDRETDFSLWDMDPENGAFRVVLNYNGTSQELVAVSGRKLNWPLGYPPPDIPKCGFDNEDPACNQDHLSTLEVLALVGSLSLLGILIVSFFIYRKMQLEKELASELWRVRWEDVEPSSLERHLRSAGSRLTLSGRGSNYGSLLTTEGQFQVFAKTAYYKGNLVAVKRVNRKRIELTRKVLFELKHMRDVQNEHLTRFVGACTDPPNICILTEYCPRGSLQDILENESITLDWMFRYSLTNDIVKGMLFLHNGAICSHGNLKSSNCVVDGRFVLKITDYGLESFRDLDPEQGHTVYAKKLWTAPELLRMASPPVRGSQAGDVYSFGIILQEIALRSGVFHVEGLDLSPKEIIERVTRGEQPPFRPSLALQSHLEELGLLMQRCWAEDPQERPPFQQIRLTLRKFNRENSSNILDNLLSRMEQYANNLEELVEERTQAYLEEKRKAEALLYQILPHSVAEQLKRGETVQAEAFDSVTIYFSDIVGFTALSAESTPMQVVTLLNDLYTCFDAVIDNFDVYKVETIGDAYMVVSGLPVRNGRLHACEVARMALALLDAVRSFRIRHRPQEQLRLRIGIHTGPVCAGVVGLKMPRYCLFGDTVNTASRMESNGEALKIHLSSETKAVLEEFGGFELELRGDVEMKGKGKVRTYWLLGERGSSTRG
Assay: Natriuretic polypeptide receptor (hNpr1) antagonism - Pilot screen (AID 1347049; calls by dose curve;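 further: HEK293 cells with hNpr1 and GloSensor cGMP luciferase stimulated by 0.1 nM hNppA; agonist-evoked cGMP luminescence read 20 min after hNppA addition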)
Conditions: hNpr1 cells, antagonist mode cGMP read-out; series mostly up to 57.5 µM; activity change, negative = inhibition: at the top concentration
Summary of the method: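 Cells expressing receptor plus cGMP biosensor are seeded and incubated overnight at 37C, then loaded with GloSensor reagent (2% final) at room temperature for 2 h. Library compounds go on for 30 min. A pre-read precedes agonist (hNppA, 0.1 nM final) and a 20-min readout.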
In the case of `Nc1nc(N)c2nc(CNc3ccc(C(=O)NC(CCC(=O)O)C(=O)O)cc3)cnc2n1` (configuration not stated), the “activity change, negative = inhibition” value is reported as 8.13%.
With `NC(=O)c1ccc2[nH]ccc2c1` the “activity change, negative = inhibition” value was 5.84%.
For `CCN(CC)CC#CCOC(=O)C(O)(c1ccccc1)C1CCCCC1` (configuration not stated), the “activity change, negative = inhibition” value was -3.1%.
For `CC(C)NCC(O)c1ccc(NS(C)(=O)=O)cc1` (configuration not stated), the “activity change, negative = inhibition” value was 11.7%.
In the case of `OCc1ccc(-c2nn(Cc3ccccc3)c3ccccc23)o1`, the “activity change, negative = inhibition” value is reported as 8.28%.
With `CCCCS(=N)(=O)CCC(N)C(=O)O` (configuration not stated) the “activity change, negative = inhibition” value was -1%.
In the case of `CC1CC2C3CCC4=CC(=O)C=C[C@]4(C)[C@@]3(F)[C@@H](O)C[C@]2(C)[C@@]1(O)C(=O)CO` (some centres not stated), the “activity change, negative = inhibition” value is reported as 3.09%.
In the case of `O=C(O)C1CCCN(CCC=C(c2ccccc2)c2ccccc2)C1` (configuration not stated), the “activity change, negative = inhibition” value is reported as 3.38%.
For `COc1cc2ncnc(Nc3cccc(Cl)c3)c2cc1OC`, the “activity change, negative = inhibition” value was 2.5%.

Molecular target: Atrial natriuretic peptide receptor 2 (Homo sapiens) (UniProt P20594)
Sequence (P20594 whole entry, looked up): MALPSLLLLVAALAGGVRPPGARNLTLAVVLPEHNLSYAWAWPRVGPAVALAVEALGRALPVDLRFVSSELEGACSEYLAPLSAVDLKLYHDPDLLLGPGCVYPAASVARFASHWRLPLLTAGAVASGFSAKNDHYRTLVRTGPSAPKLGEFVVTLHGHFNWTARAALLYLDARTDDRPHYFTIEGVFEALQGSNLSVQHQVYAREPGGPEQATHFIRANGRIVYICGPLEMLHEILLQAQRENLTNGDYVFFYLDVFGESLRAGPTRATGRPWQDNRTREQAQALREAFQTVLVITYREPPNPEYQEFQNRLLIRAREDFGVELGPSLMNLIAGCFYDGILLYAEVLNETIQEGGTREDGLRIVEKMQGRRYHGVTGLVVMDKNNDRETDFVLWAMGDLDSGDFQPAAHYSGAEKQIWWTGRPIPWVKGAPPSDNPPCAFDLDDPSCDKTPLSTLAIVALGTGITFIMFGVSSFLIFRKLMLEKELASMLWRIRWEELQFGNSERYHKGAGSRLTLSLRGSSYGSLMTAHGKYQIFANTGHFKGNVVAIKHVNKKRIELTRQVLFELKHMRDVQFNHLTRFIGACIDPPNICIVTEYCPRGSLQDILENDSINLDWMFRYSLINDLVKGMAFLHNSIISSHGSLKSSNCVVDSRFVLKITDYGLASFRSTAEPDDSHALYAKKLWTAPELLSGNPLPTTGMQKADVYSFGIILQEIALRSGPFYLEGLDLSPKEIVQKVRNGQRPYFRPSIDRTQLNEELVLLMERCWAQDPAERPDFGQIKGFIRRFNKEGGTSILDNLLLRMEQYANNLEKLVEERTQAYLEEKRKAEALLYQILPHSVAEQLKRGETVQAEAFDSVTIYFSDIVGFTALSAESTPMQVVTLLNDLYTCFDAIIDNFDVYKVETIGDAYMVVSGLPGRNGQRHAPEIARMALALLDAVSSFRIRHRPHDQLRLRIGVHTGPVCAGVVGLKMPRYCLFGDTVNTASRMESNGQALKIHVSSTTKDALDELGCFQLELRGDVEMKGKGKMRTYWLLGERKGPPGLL
Assay: Natriuretic polypeptide receptor (hNpr2) antagonism - Pilot subtype selectivity assay (AID 1347050; calls by dose curve)
Conditions: NPR2-expressing cells, cGMP antagonist-mode read-out; series mostly up to 38.3 µM; activity change, negative = inhibition: at the top concentration
Summary of the method: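 Read-out: GloSensor luminescence (CCD imager), baseline vs post-stimulation. HEK293 cells expressing hNpr2; compounds pre-incubated 30-50 min at ambient temperature; hNppC 1 nM final, 20 min.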
With `N[C@@H](Cc1ccc(O)c(O)c1)C(=O)O` the “activity change, negative = inhibition” value was 1.46%.
In the case of `Nc1nc(N)c2nc(CNc3ccc(C(=O)NC(CCC(=O)O)C(=O)O)cc3)cnc2n1` (configuration not stated), the “activity change, negative = inhibition” value is reported as -24.9%.
In the case of `NC(=O)c1ccc2[nH]ccc2c1`, the “activity change, negative = inhibition” value is reported as 14.9%.
With `CCN(CC)CC#CCOC(=O)C(O)(c1ccccc1)C1CCCCC1` (configuration not stated) the “activity change, negative = inhibition” value was 2.55%.
In the case of `CC(C)NCC(O)c1ccc(NS(C)(=O)=O)cc1` (configuration not stated), the “activity change, negative = inhibition” value is reported as 6.28%.
With `CC(=O)[C@H]1CC[C@H]2[C@@H]3CCC4=CC(=O)CC[C@]4(C)[C@H]3CC[C@]12C` the “activity change, negative = inhibition” value was 3.02%.
In the case of `CCCCS(=N)(=O)CCC(N)C(=O)O` (configuration not stated), the “activity change, negative = inhibition” value is reported as -1.93%.
In the case of `CC1CC2C3CCC4=CC(=O)C=C[C@]4(C)[C@@]3(F)[C@@H](O)C[C@]2(C)[C@@]1(O)C(=O)CO` (some centres not stated), the “activity change, negative = inhibition” value is reported as 16.2%.
With `O=C(O)C1CCCN(CCC=C(c2ccccc2)c2ccccc2)C1` (configuration not stated) the “activity change, negative = inhibition” value was -3.46%.
For `COc1cc2ncnc(Nc3cccc(Cl)c3)c2cc1OC`, the “activity change, negative = inhibition” value was -0.531%.

Test system: not listed separately
Assay: NS1 protein of Zika virus - qHTS assay to identify small molecule inhibitors in human HEK 293 cells (AID 1347053); further: nearly all actives have a fitted effect of over 55% in size; further: potency means the concentration at half of the fitted maximal effect
Conditions: HEK293 ZIKV MR766 infection, NS1 TR-FRET, 24 h; series mostly up to 46.1 µM; activity change, negative = inhibition: at the top concentration
Summary of the method: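 Read-out is a two-antibody TR-FRET for ZIKV NS1, normalized between uninfected cells and infected cells. Compound added 1 h before MR766 infection at MOI 0.5; human HEK 293 cells incubated 24 h, 37 C.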
With `CNS(=O)(=O)Cc1ccc2[nH]cc(CCN(C)C)c2c1` the Potency was “inactive”.
For `N[C@@H](Cc1ccc(O)c(O)c1)C(=O)O`, the Potency was “inactive”.
In the case of `Nc1nc(N)c2nc(CNc3ccc(C(=O)NC(CCC(=O)O)C(=O)O)cc3)cnc2n1` (configuration not stated), the Potency is reported as “inactive”.
In the case of `NC(=O)c1ccc2[nH]ccc2c1`, the Potency is reported as “inactive”.
In the case of `CC(N)C12CC3CC(CC(C3)C1)C2` (configuration not stated), the Potency is reported as “inactive”.
In the case of `CO[C@@H]1[C@@H](OC(N)=O)[C@@H](O)[C@H](Oc2ccc3c(O)c(NC(=O)c4ccc(O)c(CC=C(C)C)c4)c(=O)oc3c2C)OC1(C)C`, the Potency is reported as “inactive”.
In the case of `CCN(CC)CC#CCOC(=O)C(O)(c1ccccc1)C1CCCCC1` (configuration not stated), the “activity change, negative = inhibition” value is reported as 10.7%.
In the case of `CC(C)NCC(O)c1ccc(NS(C)(=O)=O)cc1` (configuration not stated), the Potency is reported as “inactive”.
In the case of `CCOC(=O)c1ccc(OC(=O)CCCCCN=C(N)N)cc1`, the Potency is reported as “inactive”.
With `CCc1c2c(nc3ccc(OC(=O)N4CCC(N5CCCCC5)CC4)cc13)-c1cc3c(c(=O)n1C2)COC(=O)[C@]3(O)CC` the Potency was 332 nM (active).
With `CC1(C)[C@H](C(=O)O)N2C(=O)C[C@H]2S1(=O)=O` the Potency was “inactive”.
In the case of `CO[C@@]12[C@H](COC(N)=O)C3=C(C(=O)C(C)=C(N)C3=O)N1C[C@@H]1N[C@@H]12`, the “activity change, negative = inhibition” value is reported as 9.48%.
For `CNC1CCCN(c2c(F)cc3c(=O)c(C(=O)O)cn(C4CC4)c3c2OC)C1` (configuration not stated), the Potency was “inactive”.
With `NC(N)=NC(N)=NCCc1ccccc1` the Potency was “inactive”.
In the case of `COc1nc(N)nc2c1ncn2[C@@H]1O[C@H](CO)[C@@H](O)[C@@H]1O`, the Potency is reported as “inactive”.
For `COC(=O)Nc1nc2ccc(C(=O)c3ccccc3)cc2[nH]1`, the “activity change, negative = inhibition” value was 12.9%.
For `OCc1ccc(-c2nn(Cc3ccccc3)c3ccccc23)o1`, the “activity change, negative = inhibition” value was 20.7%.
With `CC(C)OC(=O)OCOP(=O)(CO[C@H](C)Cn1cnc2c(N)ncnc21)OCOC(=O)OC(C)C` the Potency was “inactive”.
For `CC(=O)[C@H]1CC[C@H]2[C@@H]3CCC4=CC(=O)CC[C@]4(C)[C@H]3CC[C@]12C`, the “activity change, negative = inhibition” value was 27.4%.
With `CC[C@H](NC(C)C)[C@H](O)c1ccc(O)c2[nH]c(=O)ccc12` the Potency was “inactive”.
With `CN1CCN(c2c(F)cc3c(=O)c(C(=O)O)cn4c3c2OCN4C)CC1` the Potency was “inactive”.
In the case of `CCCCS(=N)(=O)CCC(N)C(=O)O` (configuration not stated), the Potency is reported as “inactive”.
In the case of `CCCCCCNC(=O)n1cc(F)c(=O)[nH]c1=O`, the Potency is reported as “inactive”.
For `COC(c1ccccc1)(c1ccccc1)[C@H](Oc1nc(C)cc(C)n1)C(=O)O`, the Potency was “inactive”.
With `CC1CC2C3CCC4=CC(=O)C=C[C@]4(C)[C@@]3(F)[C@@H](O)C[C@]2(C)[C@@]1(O)C(=O)CO` (some centres not stated) the Potency was “inactive”.
For `OC(Cn1cncn1)(Cn1cncn1)c1ccc(F)cc1F`, the Potency was “inactive”.
With `O=C(O)C1CCCN(CCC=C(c2ccccc2)c2ccccc2)C1` (configuration not stated) the Potency was “inactive”.
In the case of `O=C(O)CSCC(=O)NC1CCSC1=O` (configuration not stated), the Potency is reported as “inactive”.
With `Clc1ccccc1CN1CCc2sccc2C1` the Potency was “inactive”.
With `N=C(N)c1ccc(OCCCCCOc2ccc(C(=N)N)cc2)cc1` the Potency was “inactive”.
With `CCCCOc1ccc(CC(=O)NO)cc1` the Potency was “inactive”.
In the case of `NCCCC(O)(P(=O)(O)O)P(=O)(O)O`, the Potency is reported as “inactive”.
For `COc1cc2ncnc(Nc3cccc(Cl)c3)c2cc1OC`, the Potency was “inactive”.

— PubChem BioAssay (NCATS)
